Bioassay records (PubChem BioAssay)
The list is not random: actives were taken first. Their share in the collection is about 11%.
Pf growth 48h = inhibits P. falciparum growth in the first generation, 48 h | AID 504832 | Potency, µM (titrated, usually from 28.7 µM), without a hit: top-dose activity change, negative = inhibition, hits mostly inhibitors | hit rate 5.9% among 310,000 | P. falciparum luciferase growth in erythrocytes, 48 h; further: on the % scale 0 is the no-effect control and ±100 the full control effect
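Luciferase-expressing parasites in RBCs, 2% Hct / 0.1% parasitemia final; RPMI 1640 + 0.5% Albumax; 37 C, 5% CO2, one generation; luminescence read-out, lower signal = inhibition.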
NS1 inh = inhibitors of influenza NS1 protein function; AID 2326; Potency, µM (titrated, usually from 46.1 µM), without a hit: top-dose activity, positive = more growth; hit rate 0.4% among 270,000; calls by dose curve; further: actives are rising curves; nearly all actives have a fitted effect of over 50% in size
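In this qHTS, NS1 from influenza A is expressed in budding yeast, where it slows growth. Cells are switched from glucose to 2% galactose medium (pH 6.0, -URA), treated with compound, and growth recovery is read at OD600.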
Pf growth 96h = inhibits malaria parasite growth, 96 h; AID 504834; hit rate 6.9% among 320,000; P. falciparum luciferase reporter growth, 96 h; Potency, µM (series often up to 28.7 µM), without a hit: at the top dose activity change, negative = inhibition, hits mostly inhibitors; further: on the % scale 0 is the no-effect control and ±100 the full control effect
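96 h incubation, 37 C, 5% CO2, of luciferase-reporter P. falciparum-infected RBCs (2% hematocrit, 0.05% parasitemia final) with test compounds; endpoint luminescence.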
Sm TGR block = S. mansoni TGR enzyme inhibition; purified TGR, DTNB reduction, TNB absorbance 405 nm; Q962Y6; Potency, µM (highest dose often 114 µM), without a hit: at the top dose activity change, negative = inhibition, actives largely listed as inhibitors; hit rate 3% among 360,000; further: on the % scale 0 is the no-effect control and ±100 the full control effect; nearly all actives have a fitted effect of over 60% in size
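Kinetic colorimetric format: TGR-catalysed, NADPH-driven DTNB reduction monitored via TNB absorbance. Enzyme dispensed at 20 nM; compound exposure 15 min at room temperature before reaction start.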
AMA1-RON2 inh = disrupts binding of P. falciparum AMA1 to RON2. AlphaScreen AMA1-biotinylated RON2 peptide binding. Potency, µM (series often up to 58.2 µM), without a hit: top-dose activity change, negative = inhibition, usual class: inhibitors. hit rate 0.2% among 360,000. AID 720542;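 further: 0% = vehicle wells and -100% = peptide control; nearly all actives have a fitted effect of over 45% in size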
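AMA1 (3D7) with his tag at 25 nM final met compounds first, then biotinylated RON2 peptide at 25 nM; detection used donor plus acceptor beads, 10 µg/mL apiece, read by AlphaScreen after 30 min at room temperature.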
The depositor's hits bear a star; [ ] = another dose, or the depositor's remark. Unless noted, the call rests on the fitted dose curve; in most records, active means well fitted curve in the direction sought with a large enough effect; inconclusive means small, poorly fitted or top-dose-only effect, or another doubt; inactive means no such curve, though single readings can be large; an effect the other way counts as inactive or inconclusive. Potency means the concentration at half of the fitted maximal effect.

CCOc1ccc(C2/C(=C(\O)c3ccc4c(c3)OCCO4)C(=O)C(=O)N2Cc2cccnc2)cc1OCC (stereo unspecified) was read as Pf growth 48h inconclusive, NS1 inh -2%, Pf growth 96h inconclusive, Sm TGR block -16% and AMA1-RON2 inh -2%.
For COc1ccc(NC(=O)CSC2=NC(=O)CC(C)=N2)cc1 the results were Pf growth 48h 19%, NS1 inh -6%, Pf growth 96h 12µM*, Sm TGR block 7% and AMA1-RON2 inh 0%.
`O=C1CC(Sc2ccc(Cl)cc2)C(=O)N1Cc1ccncc1` (stereo unspecified) gave Pf growth 48h -1%, NS1 inh 3%, Pf growth 96h 10%, Sm TGR block 7.1µM* and AMA1-RON2 inh 9%.
`COc1ccc(OC)c(NC(=O)C2CCCN2C(=O)C2CCC(C)CC2)c1` (stereo unspecified) gave NS1 inh -3%, Pf growth 96h 9.3µM*, Sm TGR block 5% and AMA1-RON2 inh -7%.
Screening COc1cc(/C=C(\C#N)c2ccccn2)ccc1OCc1ccccc1 returned Pf growth 48h 9.3µM*, NS1 inh -15%, Pf growth 96h inconclusive, Sm TGR block -9% and AMA1-RON2 inh 8%.
For CCn1c(=N)n(CC(=O)c2ccc(Cl)c(Cl)c2)c2ccccc21 the results were Pf growth 48h inconclusive, NS1 inh 3%, Pf growth 96h 29%, Sm TGR block 0% and AMA1-RON2 inh 11%.
For O=C(NCC(c1cccnc1)N1CCN(c2ccc(F)cc2)CC1)Oc1ccccc1 (stereo unspecified) the results were Pf growth 48h 8.3µM*, NS1 inh -47%, Pf growth 96h inconclusive, Sm TGR block -13% and AMA1-RON2 inh -4%.
`CC(/C=N/n1c(-c2cccnc2)n[nH]c1=S)=C\c1ccco1` gave Pf growth 48h 26%, NS1 inh 27%, Pf growth 96h 0%, Sm TGR block 40µM* and AMA1-RON2 inh 51%.
`CCOC(=O)c1c(C)[nH]c(C(=O)OCC(=O)N2CCN(S(=O)(=O)c3ccc(C)cc3C)CC2)c1C` gave Pf growth 48h 15µM*, Pf growth 96h 7.4µM*, Sm TGR block -21% and AMA1-RON2 inh 4%.
Screening CN(C)S(=O)(=O)c1ccc(Nc2ccc(-c3ccc4c(c3)OCCO4)nn2)cc1 returned Pf growth 48h inconclusive, NS1 inh 1%, Pf growth 96h 5.9µM*, Sm TGR block 14% and AMA1-RON2 inh -6%.
`O=C(Nc1ccc([N+](=O)[O-])cc1)Nn1cnnc1` gave Pf growth 48h 12%, NS1 inh 8%, Pf growth 96h 65%, Sm TGR block -11% and AMA1-RON2 inh 0%.
`CCOc1ccc(NS(=O)(=O)c2ccc(NC(=S)NC(C)=O)cc2)cc1` gave Pf growth 48h inconclusive, NS1 inh 4%, Pf growth 96h 3.7µM*, Sm TGR block 8% and AMA1-RON2 inh -6%.
Screening C[C@@]12CCC=C[C@H]1[C@H](c1ccoc1)N(Cc1ccccc1)C2=O returned Pf growth 48h 39%, NS1 inh -5%, Pf growth 96h 62%, Sm TGR block 35µM* and AMA1-RON2 inh 0%.
`COc1ccccc1Oc1ccc(S(=O)(=O)NCc2ccccn2)cc1` gave Pf growth 48h 2%, NS1 inh -12%, Pf growth 96h 10µM*, Sm TGR block -13% and AMA1-RON2 inh 28%.
For Cc1cccc(C2c3[nH]c4ccccc4c3CCN2C(=O)c2nn(C)c(=O)c3ccccc23)n1 (stereo unspecified) the results were Pf growth 48h inconclusive, NS1 inh 11%, Pf growth 96h 8.3µM*, Sm TGR block -7% and AMA1-RON2 inh -24%.
`CCN(C(=O)c1nn(C)c2c1CSc1ccccc1-2)c1cccc(C)c1` gave Sm TGR block 9%.
For COc1ccc(N2C(=O)CSC23C(=O)N(CC(=O)NC2CCCC2)c2ccccc23)cc1 (stereo unspecified) the results were Pf growth 48h -5%, NS1 inh -11%, Pf growth 96h 8.3µM*, Sm TGR block -10% and AMA1-RON2 inh -6%.
For Cc1ccc2oc3c(c(=O)c2c1)C(c1ccc(F)cc1)N(c1nc(C)c(C)s1)C3=O (stereo unspecified) the results were Sm TGR block -2%.
For Cc1cc2c(cc1S(=O)(=O)CCC(=O)NC1CCC(C)CC1)OCC(=O)N2 (stereo unspecified) the results were Pf growth 48h -4%, NS1 inh 14%, Pf growth 96h inconclusive, Sm TGR block 4% and AMA1-RON2 inh 27%.
COC(=O)c1c(NC(=O)c2ccco2)sc2c1CC(C)(C)NC2(C)C was read as Pf growth 48h -1%, NS1 inh 22%, Pf growth 96h 17µM*, Sm TGR block 1% and AMA1-RON2 inh 15%.
`COc1ccc2c(c1)Cc1sc(NC(=O)c3cccc(F)c3)nc1-2` gave Sm TGR block -23%.
Screening COC(=O)C1=C(c2cccc(OCc3ccccc3)c2)C[C@@H]2CC[C@H]1N2C(=O)NCCOc1ccc(OC)cc1 returned Pf growth 48h 7.4µM*, Pf growth 96h inconclusive, Sm TGR block 6% and AMA1-RON2 inh -22%.
CC(C)(C)OC(=O)NCCCCCNC(=O)c1[nH]cnc1C(=O)N[C@@H](Cc1ccccc1)C(=O)OCc1ccccc1 was read as Pf growth 48h 8.3µM*, NS1 inh 24%, Pf growth 96h 12µM*, Sm TGR block -1% and AMA1-RON2 inh 126%.
NC(=O)c1cc(-c2ccccc2)nc(N2CCOCC2)n1 was read as Pf growth 48h inconclusive, NS1 inh 1%, Pf growth 96h 3%, Sm TGR block -1% and AMA1-RON2 inh 11%.
`O=C(CCS(=O)CCC(=O)NCc1ccccc1)NCc1ccccc1` gave Pf growth 48h -3%, NS1 inh -9%, Pf growth 96h 52%, Sm TGR block 1% and AMA1-RON2 inh 8%.
For O=C(N[C@@H](Cc1ccccc1)C(=O)O)c1cccnc1 the results were NS1 inh inconclusive, Pf growth 96h 2.9µM*, Sm TGR block 3% and AMA1-RON2 inh 41%.
Screening CCOC(=O)C(NC(=O)c1ccccc1Cl)(Nc1ccc(C)c(C)c1)C(F)(F)F (stereo unspecified) returned Pf growth 48h inconclusive, NS1 inh 4%, Pf growth 96h 2%, Sm TGR block 7% and AMA1-RON2 inh 16%.
`COCc1cc(C)nc(N/N=C/c2ccc(-c3ccc(Cl)cc3[N+](=O)[O-])o2)c1C#N` gave Pf growth 48h -14%, Pf growth 96h 37%, Sm TGR block 8.9µM* and AMA1-RON2 inh -21%.
For COc1ccc(CNS(=O)(=O)c2cc(-c3cc(C)no3)ccc2OC)cc1OC the results were Pf growth 48h 10%, NS1 inh -5%, Pf growth 96h inconclusive, Sm TGR block 4% and AMA1-RON2 inh 10%.
`COc1ccc(NC(=O)CSc2nc3c(c(=O)[nH]2)CN(Cc2ccccc2)CC3)cc1Cl` gave Sm TGR block 1%.
For O=C(CN1C(=O)C(=O)N(Cc2ccccc2)C1=O)c1ccc[nH]1 the results were Pf growth 48h 43%, Pf growth 96h 73%, Sm TGR block -25% and AMA1-RON2 inh -9%[11.6 µM].
Screening Cc1nc2c(c(C)nn2C(C)(C)C)c(C)c1CCC(=O)Nc1ccc(Br)cc1Br returned Sm TGR block -3%.
`CSc1ccc(-c2nc3cccc(C)n3c2Nc2ccc3c(c2)OCO3)cc1` gave Sm TGR block 5%.
